Assay outcomes from PubChem BioAssay.
Not all results are given here.
aSyn UTR act = Activators working through SNCA 5'UTR binding (MLPCN) | activity score, % (tested at 7.5 µM), hits read low | 7.1% of 300,000 active | alpha-synuclein 5'UTR reporter, activators screen; in the data active = activity score below about -60%
Large screens that a line does not name were inactive.

CCn1c(C)nc2c(C)[n+](CC(=O)c3ccc(Br)cc3)ccc21	aSyn UTR act -106
O=C(c1ccco1)n1nc(-c2ccc(Cl)cc2)nc1NCc1ccco1	aSyn UTR act -176
Cc1cc(C(=O)Nc2sc3c(c2C#N)CCCC3)no1	aSyn UTR act -81
CCOC(=O)c1ccc(NC(=S)N(CCN(C)C)Cc2cccs2)cc1	none
CCOCCCNC(=O)c1cc2c(-c3ccc(Cl)cc3)nn(C)c2s1	aSyn UTR act -62
COc1cc(/C=C/[N+](=O)[O-])ccc1OC(=O)/C=C/c1ccc(F)cc1	aSyn UTR act -71.6
O=C(/C=C/c1ccccc1)NC1CC2CCC1C2 (stereo not given)	aSyn UTR act -110
C=CCNc1oc(/C=C/c2ccccc2)nc1C#N	aSyn UTR act -152
COc1ccc(NS(=O)(=O)c2cc(-c3cnc(C4CC4)o3)ccc2C)cc1	none
Cc1cc(=O)oc2cc(NC(=O)c3cccc(F)c3)ccc12	aSyn UTR act -152
CCCc1nnc(NC(=O)Nc2ccccc2OC)s1	aSyn UTR act -91.8
CC(C)CN1C(=O)c2ccc(NC(=O)c3ccccc3F)cc2C1=O	aSyn UTR act -144
Cc1nn(C)c(=O)c(N)c1-c1cc(-c2ccc(Cl)c(Cl)c2)n[nH]1	aSyn UTR act -71
CS(=O)(=O)N1CCN(c2ccc(NC(=O)c3ccc([N+](=O)[O-])o3)cc2)CC1	none
CO/N=C/c1ccc(Oc2ccc(C)cc2)nc1	aSyn UTR act -77
CCc1ccc(CN(C)C(=O)c2cc(COc3ccc(OC)cc3Cl)on2)nc1	aSyn UTR act -169.7
CCCCOc1ccc(/C(N)=N/O)cc1	aSyn UTR act -73
CC(C(=O)N1CCCCC1)n1sc2ccccc2c1=O (stereo not given)	aSyn UTR act -133.7
Clc1ccc(OCc2noc(-c3ccsc3)n2)c(Cl)c1	aSyn UTR act -170
Cc1ccc2nc(-c3ccc(NC(=O)CCS(=O)(=O)c4ccccc4)cc3)sc2c1	none
O=C(Nc1ccon1)c1ccc(OC2CCCC2)cc1	aSyn UTR act -102
Cc1ccc(C(=O)Nc2ccc3cn[nH]c3c2)cc1S(=O)(=O)N1CCCCC1	aSyn UTR act -111.0
C/C(=N/OCc1ccc(Br)cc1)c1ccccn1	aSyn UTR act -123
Cc1cccnc1NC(=O)c1ccc2c(c1)OCCO2	aSyn UTR act -172
CC#CC(=O)N1CCCC(Cc2cccc(OC)c2)(C(=O)OCC)C1 (stereo not given)	aSyn UTR act -105.8
O=C(NCC1CC1(Cl)Cl)Nc1ccc(Cl)c(Cl)c1 (stereo not given)	aSyn UTR act -156
CCn1cc(C(=O)Nc2ccc(Cl)cc2Cl)cn1	aSyn UTR act -71.8
O=C(Cn1cc(C(F)(F)F)cc(Cl)c1=O)NCc1ccc(F)cc1	aSyn UTR act -81
COc1ccc2c(c1)NC(=O)CC(c1ccccc1)=N2	aSyn UTR act -72
Nc1nc(-c2ccc(Cl)cc2)nnc1-c1ccc(Br)cc1	aSyn UTR act -178
Cc1ccccc1/C=C1\CCCc2ccccc2C1=O	aSyn UTR act -241.3
COc1cccc(N=CC=C2OC(C)(C)C(C)(C)O2)c1	aSyn UTR act -99
Cc1cc(Br)ccc1OCC(=O)NC1CCCC1	aSyn UTR act -66
CC(C)(C)c1ccc(/C=C/C(=O)c2ccc(NC3=NCCCS3)cc2)cc1	aSyn UTR act -107
O=C(Nc1nc2cc3c(cc2s1)OCO3)C1=COCCO1	none
O=C(Nc1nccs1)c1ccc([N+](=O)[O-])cc1	aSyn UTR act -75
CC(=O)Nc1cccc(C(=O)NCCc2ccco2)c1	aSyn UTR act -75.7
COc1ccc(/C(N)=C/C(=O)C(C)(C)C)cc1	aSyn UTR act -97.8
CC(=O)c1c(C)[nH]c(C(=O)Nc2ccc(Cl)c(S(=O)(=O)N(C)C)c2)c1C	aSyn UTR act -174
O=[N+]([O-])c1cc(Cl)cc(/C=N/Nc2nc3ccccc3s2)c1O	aSyn UTR act -78
COc1cccc(NC(=S)NN=C2CCCCCC2)c1	aSyn UTR act -146.5
Cc1ccc(C)c(NC(=O)CSc2nccn2Cc2ccco2)c1	aSyn UTR act -77.5
CCOc1ccc2nc(SCC(=O)NC3CC3)sc2c1	aSyn UTR act -68
O=C(/C=C/Nc1cccc([N+](=O)[O-])c1)c1ccco1	aSyn UTR act -282.7
COc1cc(/C=N/Nc2ccc(C(=O)O)cc2)cc(OC)c1OC	aSyn UTR act -147.9
COC(=O)c1sc(-c2ccc(Cl)cc2)cc1N	aSyn UTR act -101
O=S(=O)(c1ccccc1)N1CCN(c2nc3ccccc3s2)CC1	aSyn UTR act -83
O=C(Cn1cnc2ccccc2c1=O)c1ccccc1	aSyn UTR act -80.4
O=C(Nc1ccc(Cl)cc1)Nc1ccc2c(c1)OCO2	aSyn UTR act -134
CCc1c(C)c2ccc(OCC(=O)OC(C)C)c(C)c2oc1=O	aSyn UTR act -107
COCC(=O)Nc1nc(-c2ccc(-c3ccccc3)cc2)cs1	aSyn UTR act -220.3
COc1ccc(CN(C(=O)c2cc3ccccc3oc2=O)C2CCCCC2)cc1OC	aSyn UTR act -64.7
CC(=O)c1c(C)[nH]c(C(=O)Nc2ccc(C)cn2)c1C	none
CNc1ccccc(-c2ccc3ccccc3n2)c1=O	aSyn UTR act -140.5
CCOc1ccc(OCc2ccc(C(=O)N3CCCC(C)C3)cc2)cc1 (stereo not given)	aSyn UTR act -63
NC(=O)c1c(NC(=O)C2CCCO2)sc2c1CCCC2 (stereo not given)	aSyn UTR act -74
Nc1nc(-c2cc(O)ccc2[N+](=O)[O-])cc(-c2ccccc2)c1[N+](=O)[O-]	aSyn UTR act -120
Cc1ccccc1NC(=O)CSC1=C(C#N)C(c2ccsc2)CC(=O)N1 (stereo not given)	aSyn UTR act -84
CCC(=O)Nc1cccc(NC(=S)NC(=O)c2ccccc2C)c1	aSyn UTR act -113
COc1ccc(CC(=O)Nc2ccccc2C(=O)NCCc2ccccc2)cc1	aSyn UTR act -101
COc1ccc(NC(=S)N/N=C/c2ccc(F)cc2)cc1OC	aSyn UTR act -73
CCN1CCC2(CC1)Oc1c(OC)cccc1C1CC(c3cccnc3)=NN12 (stereo not given)	aSyn UTR act -128
O=C(COc1ccc(Br)cc1Br)NC(=O)NC1CCCC1	aSyn UTR act -237
COc1ccccc1C(=O)COC(=O)c1ccc(N(C)C)cc1	aSyn UTR act -218.5
COc1cccc(C(=O)Cn2c(=N)n(C)c3ccccc32)c1	none
N/C(=N\OC(=O)c1cccc(C(F)(F)F)c1)c1cnccn1	aSyn UTR act -81
COc1ccc(-c2nc(=S)c3c([nH]2)Oc2ccc(C)cc2C3)cc1O	aSyn UTR act -75.6
CCOC(=O)Nc1nc(-c2ccc(F)cc2F)cs1	aSyn UTR act -148
O=C(Nc1ccc2c(c1)OCCO2)C1CCN(C(=O)c2ccc(F)cc2)CC1	aSyn UTR act -85
Cc1[nH]cnc1C(=O)N/N=C/c1c(Cl)cccc1Cl	aSyn UTR act -73
O=C(Nc1nc(-c2ccc3c(c2)OCO3)cs1)C1CC1	aSyn UTR act -184
CCOc1ccc(-c2nc(CCl)cs2)cc1	aSyn UTR act -69.7
Cc1c(NC(=S)Nc2ccccc2C(F)(F)F)cccc1[N+](=O)[O-]	aSyn UTR act -65.5
Cc1ccc(/C=C2\SC(=S)N(CCCC(=O)Nc3ccccn3)C2=O)cc1	none
N#C/C(=N\Nc1ccc(Cl)cc1)C(=N)N1CCCCCC1	aSyn UTR act -133
CCN1C(=O)c2cccc3c(NC(=O)c4ccc5c(c4)OCCO5)ccc1c23	aSyn UTR act -79
CCC(C)NC(=O)Cn1c(COc2ccc(Cl)cc2Cl)nc2ccccc21 (stereo not given)	aSyn UTR act -122
O=c1c2c(nc3c(-c4ccc(Cl)cc4)c[nH]n13)CCCC2	none
